Inconclusive results are not listed. The source made the active and inactive calls. Unless noted, the call rests on the fitted dose curve; in most records, active means well fitted curve in the direction sought with a large enough effect; inconclusive means small, poorly fitted or top-dose-only effect, or another doubt; inactive means no such curve, though single readings can be large; an effect the other way counts as inactive or inconclusive.

The target in assay [1] is Flap endonuclease 1 (Homo sapiens) (UniProt P39748). The experiment in a line: qHTS Validation Assay for the Inhibitors of Human Flap endonuclease 1 (FEN1) (AID 488816). The gist of the method:
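Human FEN1 (10 nM) preincubated 15 min at room temperature with compounds, then flap DNA substrate added at 50 nM final. Fluorescence read at 0 and 15 min; concentration-response fitted with four-parameter Hill equation.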
(In general: qHTS replaces the single test concentration by a dilution series.)

For assay [2], the target named is Chromobox protein homolog 1 (Homo sapiens) (UniProt P83916). The experiment in a line: qHTS Validation Assay for Inhibitors of HP1-beta Chromodomain Interactions with Methylated Histone Tails (AID 488953). Further: nearly all actives have a fitted effect of over 50% in size. Further: potency means the concentration at half of the fitted maximal effect. The gist of the method: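 HP1-beta (50 nM) was preincubated 30 min at room temperature with biotinylated H3(1-18)K9me3 peptide (50 nM) in PBS pH 7.4, 0.01% Tween-20, then with compounds 30 min. AlphaScreen signal was read after streptavidin donor/nickel chelate acceptor beads (10 ug/mL final).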
Sequence of Chromobox protein homolog 1 (Homo sapiens) (P83916 whole entry, looked up): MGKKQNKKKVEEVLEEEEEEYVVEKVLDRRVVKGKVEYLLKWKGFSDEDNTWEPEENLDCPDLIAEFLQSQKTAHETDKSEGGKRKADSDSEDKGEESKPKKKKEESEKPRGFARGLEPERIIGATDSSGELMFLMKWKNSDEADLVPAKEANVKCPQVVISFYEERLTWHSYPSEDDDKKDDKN

Assay [3] addresses Thioredoxin reductase 1, cytoplasmic (Rattus norvegicus) (UniProt O89049). The assay is described as follows: qHTS Assay for Substrates of Mammalian Selenoprotein Thioredoxin Reductase 1 (TrxR1) (AID 488772).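 Further: NADPH fluorescence in the first read after selenite addition and not the 8 min delta; series mostly up to about 57 µM; a drop in NADPH fluorescence below the no-compound background marks a TrxR1 substrate.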 The gist of the method: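 Quantitative HTS in Tris-HCl buffer at pH 7.5 with EDTA and Tween-20, using rat TrxR1, 400 uM NADPH and 400 uM selenite (final). A fall in initial NADPH fluorescence relative to background marked substrate behaviour.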

Assay [4] concerns the target DNA polymerase III PolC-type (Bacillus subtilis (strain 168)) (UniProt P13267). The experiment in a line: qHTS Validation Assay for the Inhibitors of DNA Replication in Gram-Positive Bacteria (AID 485295).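 Further: PicoGreen fluorescence of double-stranded DNA made on primed circular M13 template; series mostly up to about 57 µM.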 The gist of the method:
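Reconstituted B. subtilis holoenzyme (Pol III, beta clamp, SSB, primase) was preincubated with compound at room temperature, then given single-stranded circular M13Gori plus dNTPs and NTPs. EDTA-containing PicoGreen stopped the reaction, and dsDNA product was read by fluorescence.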

Assay [5] in a line: Validation screen for small molecules that induce DNA re-replication in MCF 10A normal breast cells (AID 463097). Further: nearly all actives have a fitted effect of over 60% in size. Further: potency means the concentration at half of the fitted maximal effect. The gist of the method: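 Readout: Hoechst nuclear fluorescence intensity, 405 ex / 500-530 em, by scanning plate imager; re-replication scored as increase in nuclei with elevated DNA content. Cells exposed to compound 48 hr, 37 C, 5% CO2 beforehand.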
Assay [6] can be described thus: Quantitative high throughput screen for delayed death inhibitors of the malarial parasite plastid, 96 hour incubation (AID 488745). Further: nearly all actives have a fitted effect of over 70% in size. Further: potency means the concentration at half of the fitted maximal effect. The gist of the method:
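P. falciparum carrying an integrated firefly luciferase reporter, grown in erythrocytes (2% hematocrit, 0.1% parasitemia final) in RPMI 1640/0.5% Albumax, was exposed to compound for 96 h (two generations) at 37 C, 5% CO2. Luminescence decrease indicated growth inhibition.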

The nature of assay [7]: Quantitative high throughput screen for delayed death inhibitors of the malarial parasite plastid, 48 hour incubation (AID 488752). Further: nearly all actives have a fitted effect of over 65% in size. Further: potency means the concentration at half of the fitted maximal effect. The gist of the method: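 Erythrocytes infected with P. falciparum carrying an integrated firefly luciferase reporter (2% hematocrit, 0.1% parasitemia final) were exposed to compounds in RPMI 1640/0.5% Albumax for 48 h at 37 C, 5% CO2. Growth inhibition was scored as reduced luminescence.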

Assay [8] deals with M-phase phosphoprotein 8 (Homo sapiens) (UniProt Q99549). The experiment in a line: qHTS Validation Assay for Inhibitors for MPP8 Chromodomain Interactions with Methylated Histone Tails (AID 488949). Further: nearly all actives have a fitted effect of over 55% in size. Further: potency means the concentration at half of the fitted maximal effect. The essentials:
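MPP8 (50 nM) was preincubated with biotinylated H3(1-18)K9me3 peptide (50 nM) in PBS pH 7.4, 0.01% Tween-20 for 30 min at room temperature, then with compounds for 30 min; binding was detected by AlphaScreen.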

For assay [9], the target named is Transient receptor potential cation channel subfamily V member 1 (Homo sapiens) (UniProt Q8NER1). The assay is described as follows: HTS Assay for Compounds that Act as Enhancers of the Vanilloid Receptor 1 (AID 488979). The essentials:
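TRPV1 cells loaded with Fluo-8 calcium dye; compound added and Ca2+ signal (ex 480/em 520 nm) followed 3 min, then capsaicin at EC20 added and read 2 more min to detect enhancement.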

Assay [10] concerns the target Thyrotropin receptor (Homo sapiens) (UniProt P16473). The assay is described as follows: qHTS Assay for Antagonists of the Thyroid Stimulating Hormone Receptor (AID 488980). Further: series mostly up to about 58 µM. The gist of the method: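 HEK293 cells transfected with human TSHR, suspended in HEPES-buffered HBSS with 70 uM RO 20-1724, were treated with compounds plus TSH at EC80 (4 nM final). cAMP was measured by competitive HTRF (cryptate anti-cAMP antibody, cAMP-d2 acceptor).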

Assay [11] deals with D(1A) dopamine receptor (Homo sapiens) (UniProt P21728). The experiment in a line: HTS Assay for Allosteric Agonists of the Human D1 Dopamine Receptor: Primary Screen for Potentiators (AID 488982). Further: potency means the concentration at half of the fitted maximal effect. The gist of the method:
(§1)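 Tetracycline-induced HEK293 Trex D1 cells with forced coupling to calcium, loaded with no-wash calcium dye; kinetic fluorescence read 180 s after compound addition for agonism, then a further 180 s after an EC20 dopamine challenge for potentiation.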

In assay [12] the target is Ubiquitin carboxyl-terminal hydrolase 2 (Homo sapiens) (UniProt O75604). The experiment in a line: qHTS Validation Assay for Inhibitors of Ubiquitin-specific Protease USP2a Using CHOP2 as the Reporter (AID 463106). The essentials:
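USP2 core (10 nM final) was preincubated with compound 30 min at RT in pH 8.0 Tris/CaCl2/beta-ME/CHAPS buffer. Ub-CHOP2 and reporter substrate (25 nM final each) were then added, with fluorescence (Ex 485/Em 531) read after 60 min. Data were normalized to NEM full inhibition and fitted to concentration-response curves.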

For assay [13], the target named is Tumor susceptibility gene 101 protein (Homo sapiens) (UniProt Q99816). The assay is described as follows: qHTS Validation Assay for Iinhibitors of HIV-1 Budding by Blocking the Interaction of PTAP/TSG101 (AID 485342; calls by dose curve). The gist of the method:
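Tsg101 binding domain (10 uM final) in pH 7.5 HEPES/NaCl/Tween 20/EDTA/TCEP buffer was mixed with pin-transferred compounds, then FITC-labeled PTAP peptide (50 nM final) was added; after 20 min at r.t., fluorescence polarization was read.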

Assay [14] in a line: qHTS Validation Assay to Find Inhibitors of Chronic Active B-Cell Receptor Signaling (AID 485345; active means well fitted curve in the direction sought with a large enough effect in the main read-out, with a control signal flat, not every such curve was filed as active). The essentials:
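TMD8 ABC-DLBCL cells stably carrying doxycycline-inducible IkappaBalpha–green luciferase fusion plus unfused red luciferase; compounds 46 uM to 3 nM, 4 h at 37C with doxycycline. Corrected green/red luminescence ratio normalized to 10 uM MG-132 and basal cell wells; curves fitted.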

The target in assay [15] is Beta-2 adrenergic receptor (Homo sapiens) (UniProt P07550). The assay is described as follows: qHTS validation assay of beta-arrestin-biased ligands of beta2-adrenergic receptor (AID 485366). The essentials: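 Arrestin-recruitment (Tango) reporter: ligand-bound beta2-AR recruits beta-arrestin, releasing tTA, which upregulates luciferase. Titrations of up to 46 microM incubated 18 hr at 37 degrees C before luminescent readout.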

Assay [16] concerns the target ATP-dependent 6-phosphofructokinase (Trypanosoma brucei brucei) (UniProt O15648). The experiment in a line: qHTS Validation Assay to Find Inhibitors of T. brucei phosphofructokinase (AID 485368). Particulars: outcome: dose series up to 57.5 µM. The essentials:
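Steps: substrate mix (0.5 mM F6P, 0.1 mM ATP, MgCl2, TEA pH 8.0); compound; 1.25 nM T. brucei PFK; 45 min RT; ATP depletion 10 min; ADP-to-ATP detection 10 min; luminescence read; curve fitting and classification.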

For assay [17], the target named is Thioredoxin reductase 1, cytoplasmic (Rattus norvegicus) (UniProt O89049). The experiment in a line: qHTS Assay for Inhibitors of Mammalian Selenoprotein Thioredoxin Reductase 1 (TrxR1) (AID 488773).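 Further: drop in NADPH fluorescence over an 8 min run after selenite addition; series mostly up to about 57 µM; nearly all actives have a fitted effect of over 40% in size.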 Particulars: Potency: inhibition. The gist of the method:
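Steps: enzyme (90 nM) plus NADPH (400 uM final), 5 min at ~22 deg C; compound added, 15 min; selenite (400 uM final) added; fluorescence followed for 8 min. Concentration-response curves derived from the normalized delta values.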

Assay [18] concerns the target Methanococcus maripaludis chaperonin (MmCpn) (UniProt Q6LX38). The assay is described as follows: High-Throughput Screening for Modulators of Cytosolic Chaperonin Activity: MmCpn Primary Screen (AID 488978).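 Further: 50 nM MmCpn enzyme hydrolysing 30 µM ATP at 37 °C.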 The gist of the method: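 MmCpn (50 nM final) was preincubated with compound 5 min at RT, then 30 uM ATP (final) was added and the reaction ran 10 min at 37C. ADP produced was detected by Transcreener HTRF (ex 320 nm; em 590/665 nm).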

Assay [19] addresses D(1A) dopamine receptor (Homo sapiens) (UniProt P21728). The experiment in a line: HTS Assay for Allosteric Agonists of the Human D1 Dopamine Receptor: Primary Screen for Agonists (AID 488981). The essentials: as §1
For assay [20] the target is unchanged. The experiment in a line: HTS Assay for Allosteric Agonists of the Human D1 Dopamine Receptor: Primary Screen for Antagonists (AID 488983).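 Further: calcium flux response to an EC80 dopamine challenge measured with no-wash dye; nearly all actives have a fitted effect of over 65% in size.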 Further: potency means the concentration at half of the fitted maximal effect. The essentials: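 Tetracycline-induced HEK293 T-REx cells expressing force-coupled D1 were plated overnight at 30 C, dye-loaded for calcium, and read kinetically. Compounds were pinned in, then an EC80 dopamine challenge followed after 180 s to reveal antagonism.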

Sequence of Thioredoxin reductase 1, cytoplasmic (Rattus norvegicus) (O89049 whole entry, looked up): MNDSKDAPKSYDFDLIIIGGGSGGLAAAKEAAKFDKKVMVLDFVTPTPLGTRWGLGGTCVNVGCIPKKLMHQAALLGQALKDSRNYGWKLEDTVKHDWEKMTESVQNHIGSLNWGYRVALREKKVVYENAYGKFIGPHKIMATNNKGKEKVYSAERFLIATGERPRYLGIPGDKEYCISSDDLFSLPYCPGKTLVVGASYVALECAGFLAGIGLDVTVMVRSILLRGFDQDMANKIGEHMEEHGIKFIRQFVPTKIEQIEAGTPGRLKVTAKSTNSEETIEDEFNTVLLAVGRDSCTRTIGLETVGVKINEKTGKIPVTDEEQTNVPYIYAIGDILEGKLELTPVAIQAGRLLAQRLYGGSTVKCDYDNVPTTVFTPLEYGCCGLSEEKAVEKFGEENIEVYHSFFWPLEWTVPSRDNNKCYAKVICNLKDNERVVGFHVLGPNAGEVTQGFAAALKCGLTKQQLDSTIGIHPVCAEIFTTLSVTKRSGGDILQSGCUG
Sequence of Flap endonuclease 1 (Homo sapiens) (P39748 whole entry, looked up): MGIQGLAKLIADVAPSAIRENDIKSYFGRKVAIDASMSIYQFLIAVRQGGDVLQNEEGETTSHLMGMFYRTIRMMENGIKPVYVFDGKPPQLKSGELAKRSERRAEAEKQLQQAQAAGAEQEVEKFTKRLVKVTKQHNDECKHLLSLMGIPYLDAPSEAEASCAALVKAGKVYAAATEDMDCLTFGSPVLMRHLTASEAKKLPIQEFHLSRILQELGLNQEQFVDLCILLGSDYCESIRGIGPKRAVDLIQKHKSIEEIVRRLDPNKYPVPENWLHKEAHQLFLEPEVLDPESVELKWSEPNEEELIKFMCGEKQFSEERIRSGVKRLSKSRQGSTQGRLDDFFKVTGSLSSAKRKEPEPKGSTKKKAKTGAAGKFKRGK
Sequence of M-phase phosphoprotein 8 (Homo sapiens) (Q99549 whole entry, looked up): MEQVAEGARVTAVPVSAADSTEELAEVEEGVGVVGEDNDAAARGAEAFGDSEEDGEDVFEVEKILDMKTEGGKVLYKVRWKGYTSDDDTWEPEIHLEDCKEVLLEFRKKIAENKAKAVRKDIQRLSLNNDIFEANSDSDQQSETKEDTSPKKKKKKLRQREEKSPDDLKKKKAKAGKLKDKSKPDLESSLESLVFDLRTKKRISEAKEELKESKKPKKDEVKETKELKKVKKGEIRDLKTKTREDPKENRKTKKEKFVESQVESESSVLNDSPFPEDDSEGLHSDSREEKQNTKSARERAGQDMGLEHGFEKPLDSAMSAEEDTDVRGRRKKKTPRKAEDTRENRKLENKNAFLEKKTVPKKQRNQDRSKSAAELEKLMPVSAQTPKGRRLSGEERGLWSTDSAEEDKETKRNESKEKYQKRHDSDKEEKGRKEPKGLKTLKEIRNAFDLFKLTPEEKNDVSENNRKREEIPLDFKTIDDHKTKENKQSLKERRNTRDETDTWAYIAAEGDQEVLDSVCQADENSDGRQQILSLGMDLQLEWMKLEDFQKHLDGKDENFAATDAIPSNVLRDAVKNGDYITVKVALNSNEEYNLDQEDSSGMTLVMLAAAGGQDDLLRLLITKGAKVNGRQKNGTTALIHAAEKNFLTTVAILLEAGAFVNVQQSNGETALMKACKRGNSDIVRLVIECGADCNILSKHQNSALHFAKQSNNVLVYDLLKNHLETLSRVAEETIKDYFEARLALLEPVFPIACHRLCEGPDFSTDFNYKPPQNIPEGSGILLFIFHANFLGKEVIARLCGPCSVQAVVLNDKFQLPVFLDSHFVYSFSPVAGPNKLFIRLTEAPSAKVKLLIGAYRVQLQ
Sequence of D(1A) dopamine receptor (Homo sapiens) (P21728 whole entry, looked up): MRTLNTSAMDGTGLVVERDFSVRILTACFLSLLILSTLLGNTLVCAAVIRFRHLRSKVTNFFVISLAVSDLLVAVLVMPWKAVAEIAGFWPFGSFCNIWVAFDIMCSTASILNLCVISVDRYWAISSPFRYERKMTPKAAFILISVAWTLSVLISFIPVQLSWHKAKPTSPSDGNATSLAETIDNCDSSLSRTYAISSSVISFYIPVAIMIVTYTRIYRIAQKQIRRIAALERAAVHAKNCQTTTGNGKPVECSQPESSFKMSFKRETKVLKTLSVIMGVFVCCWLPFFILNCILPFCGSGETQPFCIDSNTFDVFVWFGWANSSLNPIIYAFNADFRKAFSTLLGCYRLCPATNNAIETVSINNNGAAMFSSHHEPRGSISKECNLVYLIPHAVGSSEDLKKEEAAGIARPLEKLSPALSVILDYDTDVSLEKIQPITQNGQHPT
Sequence of Transient receptor potential cation channel subfamily V member 1 (Homo sapiens) (Q8NER1 whole entry, looked up): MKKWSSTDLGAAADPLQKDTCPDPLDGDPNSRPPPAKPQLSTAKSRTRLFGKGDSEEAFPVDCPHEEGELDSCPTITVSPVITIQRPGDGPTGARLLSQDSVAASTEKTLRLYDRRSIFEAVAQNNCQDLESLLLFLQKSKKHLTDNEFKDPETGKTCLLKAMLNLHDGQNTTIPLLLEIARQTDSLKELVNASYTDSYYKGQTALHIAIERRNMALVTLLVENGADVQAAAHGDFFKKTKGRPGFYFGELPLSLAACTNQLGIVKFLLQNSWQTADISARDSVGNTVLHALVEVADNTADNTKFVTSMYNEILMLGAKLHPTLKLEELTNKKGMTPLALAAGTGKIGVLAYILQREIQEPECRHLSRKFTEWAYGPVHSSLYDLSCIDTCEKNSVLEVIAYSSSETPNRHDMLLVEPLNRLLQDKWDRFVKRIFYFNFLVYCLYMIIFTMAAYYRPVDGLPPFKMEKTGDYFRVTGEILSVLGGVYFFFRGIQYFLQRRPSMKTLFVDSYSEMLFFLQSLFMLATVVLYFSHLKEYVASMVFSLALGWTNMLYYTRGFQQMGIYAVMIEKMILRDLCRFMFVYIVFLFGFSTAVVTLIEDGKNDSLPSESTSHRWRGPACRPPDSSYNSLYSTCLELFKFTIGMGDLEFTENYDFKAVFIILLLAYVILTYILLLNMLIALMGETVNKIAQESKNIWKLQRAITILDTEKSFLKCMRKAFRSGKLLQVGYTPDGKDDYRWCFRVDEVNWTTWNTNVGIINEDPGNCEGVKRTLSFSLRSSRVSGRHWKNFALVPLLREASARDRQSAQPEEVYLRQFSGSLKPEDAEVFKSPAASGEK
Sequence of DNA polymerase III PolC-type (Bacillus subtilis (strain 168)) (P13267 whole entry, looked up): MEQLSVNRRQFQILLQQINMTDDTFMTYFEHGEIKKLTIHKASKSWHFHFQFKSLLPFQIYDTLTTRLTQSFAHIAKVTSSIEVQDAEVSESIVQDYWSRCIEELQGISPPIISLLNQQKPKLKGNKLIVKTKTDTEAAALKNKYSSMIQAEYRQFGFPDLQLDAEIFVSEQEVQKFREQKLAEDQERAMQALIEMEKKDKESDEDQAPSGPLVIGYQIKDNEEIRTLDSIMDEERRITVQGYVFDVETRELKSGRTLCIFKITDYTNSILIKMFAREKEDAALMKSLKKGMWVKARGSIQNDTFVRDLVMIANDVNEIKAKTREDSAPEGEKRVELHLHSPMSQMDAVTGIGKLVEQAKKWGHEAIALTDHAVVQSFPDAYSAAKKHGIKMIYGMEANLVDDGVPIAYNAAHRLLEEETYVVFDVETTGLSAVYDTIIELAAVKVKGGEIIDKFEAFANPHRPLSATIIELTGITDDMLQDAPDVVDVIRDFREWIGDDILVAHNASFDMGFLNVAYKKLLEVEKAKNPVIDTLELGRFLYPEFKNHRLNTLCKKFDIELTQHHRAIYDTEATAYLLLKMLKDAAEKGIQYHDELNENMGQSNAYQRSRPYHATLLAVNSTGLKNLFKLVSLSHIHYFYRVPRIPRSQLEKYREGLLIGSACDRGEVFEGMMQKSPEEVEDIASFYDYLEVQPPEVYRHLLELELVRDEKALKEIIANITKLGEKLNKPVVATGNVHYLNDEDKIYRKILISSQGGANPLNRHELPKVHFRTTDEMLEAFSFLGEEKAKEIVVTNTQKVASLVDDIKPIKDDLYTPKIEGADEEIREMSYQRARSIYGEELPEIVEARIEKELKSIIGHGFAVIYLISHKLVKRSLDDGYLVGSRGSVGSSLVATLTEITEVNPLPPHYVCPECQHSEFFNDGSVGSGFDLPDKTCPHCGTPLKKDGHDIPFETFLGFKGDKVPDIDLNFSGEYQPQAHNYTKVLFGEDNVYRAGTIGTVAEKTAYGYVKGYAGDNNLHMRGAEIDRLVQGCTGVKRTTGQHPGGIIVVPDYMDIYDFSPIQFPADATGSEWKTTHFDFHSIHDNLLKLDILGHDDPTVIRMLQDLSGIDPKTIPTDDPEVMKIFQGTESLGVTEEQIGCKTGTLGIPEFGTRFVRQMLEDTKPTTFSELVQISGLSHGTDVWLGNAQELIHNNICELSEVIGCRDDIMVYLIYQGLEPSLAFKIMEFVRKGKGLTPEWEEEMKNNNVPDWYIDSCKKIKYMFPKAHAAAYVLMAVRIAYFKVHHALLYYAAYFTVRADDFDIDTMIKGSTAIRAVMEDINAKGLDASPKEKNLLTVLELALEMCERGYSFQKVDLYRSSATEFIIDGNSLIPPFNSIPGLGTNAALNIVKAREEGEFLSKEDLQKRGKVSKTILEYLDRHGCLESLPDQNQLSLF
Sequence of Tumor susceptibility gene 101 protein (Homo sapiens) (Q99816 whole entry, looked up, the tested form may be a part): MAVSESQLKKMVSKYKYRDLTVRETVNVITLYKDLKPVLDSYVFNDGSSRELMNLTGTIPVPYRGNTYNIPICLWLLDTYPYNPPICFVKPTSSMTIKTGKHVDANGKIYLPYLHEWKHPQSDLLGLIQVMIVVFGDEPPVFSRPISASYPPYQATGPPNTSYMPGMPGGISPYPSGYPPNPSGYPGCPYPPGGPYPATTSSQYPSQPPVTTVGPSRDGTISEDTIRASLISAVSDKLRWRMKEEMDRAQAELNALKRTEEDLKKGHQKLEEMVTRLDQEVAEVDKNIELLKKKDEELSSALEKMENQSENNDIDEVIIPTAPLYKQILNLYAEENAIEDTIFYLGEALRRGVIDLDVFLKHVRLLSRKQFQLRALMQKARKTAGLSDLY

With `NC(N)=NCCC[C@H](N)C(=O)O`, the compound was classed as inactive in [1]. In addition, in [2], the Potency result was “inactive”.

Take `O=C1CC2(CCCC2)CC(=O)N1CCCCN1CCN(c2ncccn2)CC1`: the Potency entry in [2] was “inactive”.

As for `NC(N)=NC(=O)c1nc(Cl)c(N)nc1N`, the outcome in assay [3] and in assay [1] was inactive.

For `C[N+](C)(C)CCCCCCCCCC[N+](C)(C)C`, the outcome in assay [4] and in assay [1] was inactive.

In the case of `c1ccc2nc(N3CCNCC3)ccc2c1`, the Potency entry in [5], in assay [6], in [7] and in [8] was “inactive” throughout. The outcome in assay [9] was inactive.

In the case of `O=C1NCN(c2ccccc2)C12CCN(CCCC(c1ccc(F)cc1)c1ccc(F)cc1)CC2`, the values for the Potency in assay [6] and in [7] were 3.7 µM (active) and 9.28 µM (active), respectively.

Turning to `CCCCCCCCC(=O)NCc1ccc(O)c(OC)c1`, the Potency result in assay [5], in assay [6], in assay [7] and in [8] was “inactive” throughout. Also, the outcome in assay [10] was inactive.

Consider `CC[C@H]1CN2CCc3cc(OC)c(OC)cc3[C@@H]2C[C@@H]1C[C@H]1NCCc2cc(OC)c(OC)cc21`, for which the call in [1] was inactive.

With `COC(=O)C1=C(C)NC(C)=C(C(=O)OC)C1c1ccccc1[N+](=O)[O-]`, the Potency is 12.6 µM (active) in assay [5], 39.8 µM (active) in assay [8], 35.5 µM (active) in assay [2] and 2.59 µM (active) in [11].

Turning to `CC(N)C(=O)OC(C)(C)Cc1ccc(Cl)cc1` (stereo not drawn), the Potency entry in assay [5], in assay [6], in assay [7] and in assay [8] was “inactive” each time. The result in [9] and in [10] was inactive.

Consider `NC(N)=N/N=C/c1c(Cl)cccc1Cl`, for which the Potency result in assay [11] was “inactive”.

With `COC(=O)C1=CCCN(C)C1`, the Potency entry in [5], in [6], in assay [7], in [17], in assay [8] and in assay [2] was “inactive” in each case. Moreover, the Potency result in assay [11] and in assay [20] was “inactive” each time. In addition, the outcome in assay [12], in assay [4], in assay [13], in assay [14], in assay [15] and in [16] was inactive. Besides, the call in assay [3], in assay [1], in [18], in assay [9] and in assay [19] was inactive.

`CN1C[C@H](C(=O)N[C@]2(C)O[C@@]3(O)[C@@H]4CCCN4C(=O)[C@H](Cc4ccccc4)N3C2=O)C[C@@H]2c3cccc4[nH]cc(c34)C[C@H]21`: the Potency result in assay [8] and in assay [11] was “inactive” throughout. Also, the Potency in assay [20] is 8.91 µM (active).

Source of the values: PubChem BioAssay (NCATS).
